About 83,000 compounds went through this panel and 20% of them were active in at least one assay; those are over-represented in the sample as a whole.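 Results are percent growth after 48 hours of single-concentration exposure. 100 means growth as in untreated cells, lower positive values show inhibition; negative values down to -100 show cell death.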 Unmarked numbers belong to inactive results. The source made the active and inactive calls. How the source made its calls: active means growth percent below 10; inactive means the rest.
Legend:
Assay in all cases: NCI-60 one-dose screen, 48 h (100 = growth as untreated, 0 = no growth, -100 = all killed)
Conditions in all cases: 10 µM unless noted
RPMI-8226 leukemia = test system: RPMI-8226 leukemia
OVCAR-8 ovarian = test system: OVCAR-8 ovarian
OVCAR-5 ovarian = test system: OVCAR-5 ovarian
OVCAR-4 ovarian = test system: OVCAR-4 ovarian
SK-OV-3 ovarian = test system: SK-OV-3 ovarian
IGROV1 ovarian = test system: IGROV1 ovarian
OVCAR-3 ovarian = test system: OVCAR-3 ovarian
HS 578T breast = test system: HS 578T breast
NCI/ADR-RES ovarian = test system: NCI/ADR-RES ovarian
T-47D breast = test system: T-47D breast
BT-549 breast = test system: BT-549 breast
MDA-MB-435 melanoma = test system: MDA-MB-435 melanoma
SW-620 colon = test system: SW-620 colon
MCF7 breast = test system: MCF7 breast
HCT-116 colon = test system: HCT-116 colon
HCC-2998 colon = test system: HCC-2998 colon
KM12 colon = test system: KM12 colon

Compound	growth (RPMI-8226 leukemia)	growth (OVCAR-8 ovarian)	growth (OVCAR-5 ovarian)	growth (OVCAR-4 ovarian)	growth (SK-OV-3 ovarian)	growth (IGROV1 ovarian)	growth (OVCAR-3 ovarian)	growth (HS 578T breast)	growth (NCI/ADR-RES ovarian)	growth (T-47D breast)	growth (BT-549 breast)	growth (MDA-MB-435 melanoma)	growth (SW-620 colon)	growth (MCF7 breast)	growth (HCT-116 colon)	growth (HCC-2998 colon)	growth (KM12 colon)
COc1ccc(/C=C/C(=O)c2cc(O)ccc2O)cc1	45.8%	88.6%	108%	136%	115%	83.4%	83.4%	106%	91.8%	89.8%	90.4%	75.8%	100%	94%	97.4%	106%	84.1%
CSc1nc(NCCO)c(C#N)c(-c2cccc([N+](=O)[O-])c2)n1	103%	99.1%	98.1%	105%	102%	97.9%	112%	93.4%	98.1%	94.1%	96.6%	99.8%	101%	91.4%	96.1%	102%	98.3%
CCCN1CCN(c2ccc3nc(-c4ccc5nc(-c6ccc(OCC)cc6)[nH]c5c4)[nH]c3c2)CC1	-38.8% (active)	0.816% (active)	62%	-34.6% (active)	67.7%	52.1%	-83.5% (active)	70.4%	41.7%	47.2%	71.2%	27.6%	-83.7% (active)	-69.7% (active)	-89.8% (active)	-96.9% (active)	42.8%
C=CC(=O)Nc1cccc(-c2nc(SC)nc(NCCN3CCOCC3)c2C#N)c1	81.4%	83.1%	107%	90.6%	108%	90.4%	97.8%	82.6%	95%	93%	87.7%	87.1%	108%	72.6%	95.3%	115%	102%
O=C1NC(=S)NC(=O)C1CC(=O)n1c(-c2ccccc2)nc2ccccc21	108%	95.3%	99.5%	98.1%	90.4%	84.2%	103%	98.9%	104%	95.3%	100%	102%	98.6%	80.4%	104%	104%	101%
CC(C)C1=C[C@@]23CC[C@@H]4[C@](C)(CCC[C@@]4(C)C(=O)N4CCCNCC4)[C@H]2C[C@@H]1[C@H]1C(=O)CCC(=O)[C@H]13	100%	96.6%	97.9%	98.8%	107%	99.2%	115%	106%	94.9%	100%	104%	109%	105%	90.4%	103%	107%	101%
CC(=O)O[C@H]1CC[C@]2(C)[C@H]3CC=C4[C@@H]5CC(C)(C)CC[C@]5(C(=O)NCCNCCN)CC[C@@]4(C)[C@]3(C)CC[C@H]2C1(C)C	-44.4% (active)	-85.3% (active)	-87.7% (active)	-25% (active)	95.8%	-63.9% (active)	-91.4% (active)	80.6%	-86% (active)	-46.5% (active)	92.8%	-55.5% (active)	-84.6% (active)	-90.7% (active)	-91.2% (active)	-92.1% (active)	19.7%
C=CC(=O)Nc1cccc(-c2nc(SC)nc(Nc3cccc(OC)c3)c2C#N)c1	40%	42%	103%	62.5%	73.5%	65.9%	52.1%	49.3%	49.2%	38.5%	45.4%	43.4%	89.1%	52.2%	54.4%	82.3%	87.9%
O=C(/C=C/c1ccccc1)c1ccc(O)c(CN2CCN(c3cc4c(cc3F)c(=O)c(C(=O)O)cn4C3CC3)CC2)c1	-7.8% (active)	9.75% (active)	38.2%	85%	20.3%	28.7%	18.4%	31%	49%	27.9%	28.2%	18.6%	23.4%	8% (active)	3.95% (active)	41.2%	31.8%
COc1cc(-c2ccc3c(c2)NC(=O)/C3=C\c2ccc[nH]2)ccc1O	6.57% (active)	18.5%	48.2%	52.4%	30.7%	26.3%	9.59% (active)	53.9%	12.7%	35.2%	46.5%	12.2%	28.8%	6.69% (active)	14.1%	1.36% (active)	1.34% (active)
COc1cc(-c2nn(-c3ccc(C(=O)O)cc3)cc2C(=O)O)ccc1O	88.2%	73.2%	110%	83.8%	74.3%	81%	42.8%	76.5%	29.7%	93.2%	70.3%	-5.36% (active)	32.1%	35.3%	86.6%	91.3%	42.5%
N#C/C(=C\c1ccc(-c2cc(C(F)(F)F)ccc2Cl)o1)c1nc(-c2ccco2)cs1	101%	103%	98.9%	85.1%	100%	104%	113%	103%	106%	80.1%	114%	102%	103%	45.3%	104%	104%	99.9%
NC1=C(Cl)C(=O)c2ccc(S(N)(=O)=O)cc2C1=O	-0.705% (active)	-53.9% (active)	-87.7% (active)	-100% (active)	-45.3% (active)	-85.5% (active)	-95.5% (active)	-21% (active)	-30.7% (active)	-46.1% (active)	-91.5% (active)	-86.8% (active)	-77.9% (active)	-49.5% (active)	-90.1% (active)	-97.1% (active)	-72.1% (active)
CSc1nc(NCCN2CCOCC2)c(C#N)c(-c2cccc([N+](=O)[O-])c2)n1	100%	97.4%	96.2%	87.3%	97.8%	94.9%	109%	97.9%	95.7%	96.8%	94.2%	104%	99.8%	89.4%	98.8%	112%	98.7%
COC(=O)[C@]12CCC(C)(C)C[C@H]1[C@H]1C(=O)C[C@@H]3[C@@]4(C)c5c([nH]c6ccccc6c5=O)C(C)(C)[C@@H]4CC[C@@]3(C)[C@]1(C)CC2	34.9%	59.2%	80.7%	49%	86.4%	94.5%	63.2%	87.1%	49.6%	52.6%	76.4%	57.5%	71.2%	44.5%	33.8%	72.3%	72.9%
COc1ccc(C(=O)/C=C/c2cccnc2Nc2cc(OC)c(OC)c(OC)c2)cc1	-21.2% (active)	-0.898% (active)	37.7%	39.8%	24.7%	72%	11.5%	36.7%	4.44% (active)	44.1%	36.3%	2.91% (active)	-42.5% (active)	12.9%	13.7%	22.9%	14%
CCCCCC(=O)Oc1ccc(/C(=C(\C)c2ccc(OC)cc2)c2ccc(OCCN3CCCCC3)cc2)cc1	9.96% (active)	74.3%	82.2%	54.5%	68.2%	79%	74.9%	64.9%	71.2%	34.8%	72.6%	62.6%	65.1%	24.8%	53.2%	66.7%	52.8%

From PubChem BioAssay (NCI)
